This note sets out measurements from the supplement of paper PMC8699584.

Each structure is given as a SMILES string. “And” between values parts separate entries of the source, which are not always exact repeats. Equal values may be shown once. Where a name gives a salt, the structure may show the parent alone. ± gives the standard deviation of the averaged measurements.

One test has as its system Molm13. The experiment in a line: cell viability relative to DMSO control (bortezomib = 0%); higher = less growth inhibition. Conditions: 10 nM; 72 h. Summed up:
(§1)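 Each plate's values were converted to percentages by linear regression, taking DMSO-treated cells as 100% and positive-control-treated cells as 0%. These plates were 384-well plates of 679 approved and investigational compounds at a single 10 nM dose, onto which acute myeloid leukemia cells were dispensed at 1000 cells per well in 50 µL for 72 h, in duplicate. Cell viability came from CellTiter-Glo luminescence on an EnVision reader.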

The test system of another test is Mv4-11. The description is as above. Conditions: 10 nM; 72 h. Summed up:
as §1

As a reminder, the cell viability is a read-out of living cells in per cent, often relative to untreated cells.

As to `C=CC(=O)Nc1cc(Nc2nccc(-c3cn(C)c4ccccc34)n2)c(OC)cc1N(C)CCN(C)C` [AZD-9291 mesylate], the cell viability with Molm13 was determined as 102 ± 5.5%; with Mv4-11, 94.8 ± 6.1%.

`COc1cc2ncc(-c3ccccc3)nc2cc1OC`: the cell viability came to 101 ± 4.1% with Molm13 and 113 ± 9.7% in the test with Mv4-11.

For `N#CC[C@H](C1CCCC1)n1cc(-c2ncnc3[nH]ccc23)cn1`, the figures for the cell viability with Molm13 and in the test on Mv4-11 were 87.6 ± 8.3% and 109 ± 4%, respectively.

`CCN1CCN(Cc2ccc(-c3cc4c(N[C@H](C)c5ccccc5)ncnc4[nH]3)cc2)CC1`: the cell viability was found to be 100 ± 17% with Molm13 and 109 ± 18% in the test with Mv4-11.

For `COc1cc2ncnc(Nc3ccc(F)c(Cl)c3)c2cc1NC(=O)/C=C/CN1CCCCC1`, the cell viability turned out to be 104 ± 3.3% in the test on Molm13 and 108 ± 1.3% with Mv4-11.

For the molecule `CC(C)(C)n1nc(Cc2cccc3ccccc23)c2c(N)ncnc21`, the values for the cell viability in the test on Molm13 and in the test with Mv4-11 were 106 ± 29% and 106 ± 3%, respectively.

With `COc1cc(Nc2ncc(F)c(Nc3ccc4c(n3)NC(=O)C(C)(C)O4)n2)cc(OC)c1OC`, the cell viability with Molm13 is 105 ± 3.9%; with Mv4-11, 99.7 ± 6.4%.

With `CC1(C)CN(C(=O)c2ccc(-c3cccc4nc(NC(=O)C5CC5)nn34)cc2)C1` [Solcitinib], the figures for the cell viability in the test with Molm13 and in the test on Mv4-11 were 115 ± 6.5% and 114 ± 3.3%, respectively.

Take `C=CC(=O)N1CCC[C@@H](n2nc(-c3ccc(Oc4ccccc4)cc3)c3c(N)ncnc32)C1`: the cell viability with Molm13 was found to be 95.3 ± 9.3%; in the test with Mv4-11, 93.2 ± 4.6%.

`COCCOc1cnc2ccn([C@H](C)c3nnc4c(F)cc(-c5cnn(C)c5)cn34)c(=O)c2c1`: the cell viability in the test on Molm13 was 104 ± 13%; in the test on Mv4-11 it was 115 ± 1.6%.

Take `N#CCC(=O)NN` [Cyanoacetohydrazide]: the figures for the cell viability with Molm13 and in the test on Mv4-11 were 128 ± 1.3% and 109 ± 22%, respectively.

Consider `N#CCC(C1CCCC1)n1cc(-c2ncnc3[nH]ccc23)cn1` (stereo not given), for which the cell viability in the test on Molm13 came to 112 ± 15%; with Mv4-11 it was 113 ± 13%.

For `CC(=O)Nc1cccc(-n2c(=O)n(C3CC3)c(=O)c3c(Nc4ccc(I)cc4F)n(C)c(=O)c(C)c32)c1`, the figures for the cell viability in the test on Molm13 and in the test on Mv4-11 were 101 ± 25% and 107 ± 1.9%, respectively.

On to `O=C(NC(NC(=S)Nc1ccc(F)c([N+](=O)[O-])c1)C(Cl)(Cl)Cl)C(c1ccccc1)c1ccccc1` (stereo not given), for which the cell viability in the test on Molm13 turned out to be 109 ± 8.2%; with Mv4-11, 104.1 ± 0.92%.

Regarding `CCCCCN(CCCOC)C(=O)C(CCC(=O)O)NC(=O)c1ccc(Cl)c(Cl)c1` (stereo not given) [Loxiglumide], the cell viability with Molm13 turned out to be 85.9 ± 4.4%; in the test with Mv4-11 it was 108 ± 3.1%.

In the case of `COc1cc2c(Oc3ccc4[nH]c(C)cc4c3F)ncnc2cc1OCCCN1CCCC1` [Cediranib (AZD2171)], the cell viability in the test with Molm13 was 107 ± 23%; in the test with Mv4-11, 107 ± 10%.

With `CN(c1ncccc1CNc1nc(Nc2ccc3c(c2)CC(=O)N3)ncc1C(F)(F)F)S(C)(=O)=O`, the cell viability with Molm13 is 98 ± 2.3%; in the test with Mv4-11 it was 105 ± 8.8%.

On to `COc1ccc(CNC(=O)Nc2ncc([N+](=O)[O-])s2)cc1`, for which the cell viability in the test with Molm13 was 107 ± 7.3%; with Mv4-11, 114 ± 15%.

As for `O=C1NC(=O)/C(=C/c2ccc3c(c2)OC(F)(F)O3)S1`, the cell viability was found to be 102 ± 18% in the test with Molm13 and 104 ± 34% with Mv4-11.

As to `Nc1ncnc2n[nH]c(Nc3ccc(F)cc3)c12`, the cell viability in the test with Molm13 is 102 ± 11%; with Mv4-11 it was 105 ± 3.4%.

With `CCCN(CCC)C(=O)C(CCC(=O)O)NC(=O)c1ccccc1` (stereo not given) [Proglumide], the cell viability in the test with Molm13 was found to be 100 ± 3%; in the test with Mv4-11, 106 ± 24%.

With `CC(C)NCC(O)c1ccc(O)c(O)c1` (stereo not given) [Isoprenaline hydrochloride], the cell viability was 114 ± 3.4% in the test with Molm13 and 101 ± 17% in the test with Mv4-11.

With `CC[C@@H]1C(=O)N(C)c2cnc(Nc3ccc(C(=O)NC4CCN(C)CC4)cc3OC)nc2N1C1CCCC1`, the cell viability with Molm13 was 64.7 ± 9.6%; with Mv4-11, 96.8 ± 16%.

In the case of `Cc1ccc(NC(=O)c2ccc(CN3CCN(C)CC3)cc2)cc1Nc1nccc(-c2cccnc2)n1` [Imatinib (mesylate)], the cell viability in the test on Molm13 came to 111 ± 16%; in the test with Mv4-11 it was 121 ± 22%.

Regarding `COc1cc(OC)c(/C=C/S(=O)(=O)Cc2ccc(OC)c(NCC(=O)O)c2)c(OC)c1`, the results for the cell viability with Molm13 and with Mv4-11 were 99.3 ± 23% and 124 ± 8.1%, respectively.

In the case of `Cc1cnc(Nc2ccc(OCCN3CCCC3)cc2)nc1Nc1cccc(S(=O)(=O)NC(C)(C)C)c1`, the cell viability in the test on Molm13 came out at 86.3 ± 1.3%; in the test on Mv4-11, 92.97 ± 0.82%.

Consider `Cc1ccc(C(=O)Nc2ccc(CN3CCN(C)CC3)c(C(F)(F)F)c2)cc1C#Cc1cnc2[nH]ncc2c1`, for which the cell viability is -13.5 ± 5.7% in the test with Molm13 and -14.8 ± 0.36% with Mv4-11.

In the case of `Oc1c2ccccc2c2c3c(cccc13)N=N2`, the cell viability was 114% and 102% with Molm13; 103% and 104% in the test with Mv4-11.

Take `O=C(NOC[C@H](O)CO)c1ccc(F)c(F)c1Nc1ccc(I)cc1F`: the cell viability with Molm13 is 89.4% and 96.2%; in the test on Mv4-11 it was 95.5% and 86.8%.

In the case of `Cc1cccc(-c2[nH]c(C(C)(C)C)nc2-c2ccc3c(c2)OCO3)n1`, the cell viability with Molm13 turned out to be 118 ± 26%; in the test on Mv4-11, 107 ± 20%.

With `COc1cc(Nc2c(C#N)cnc3cc(OCCCN4CCN(C)CC4)c(OC)cc23)c(Cl)cc1Cl` [Bosutinib], the cell viability with Molm13 turned out to be 112 ± 24%; in the test on Mv4-11, 90.8 ± 17%.

Regarding `CN1CCN(c2cccc(Nc3nc4c(-c5ccc(S(C)(=O)=O)cc5)cccn4n3)c2)CC1`, the figures for the cell viability with Molm13 and in the test on Mv4-11 were 118 ± 14% and 101 ± 7.2%, respectively.

Turning to `N#CCNC(=O)c1ccc(-c2ccnc(Nc3ccc(N4CCOCC4)cc3)n2)cc1` [Momelotinib (CYT387)], the cell viability in the test with Molm13 amounted to 98.5 ± 17%; with Mv4-11, 110 ± 16%.

Regarding `COC(=O)c1c2c(c3ccccc3c1O)OC(C)(C)C=C2` [Mollugin], the values for the cell viability in the test on Molm13 and in the test with Mv4-11 were 98 ± 1.6% and 100 ± 7.8%, respectively.

For `CN1CC[C@H](c2c(O)cc(O)c3c(=O)cc(-c4ccccc4Cl)oc23)[C@H](O)C1` [Flavopiridol (Alvocidib) hydrochloride], the cell viability was found to be 113.8 ± 0.38% with Molm13 and 100 ± 3.2% in the test on Mv4-11.
